In the library only some 7.5% were active in any assay of this set; here they are far more common.
SMN2 splice up: qHTS Assay for Enhancers of SMN2 Splice Variant Expression; Potency, µM (highest dose often 46.1 µM), without a hit: at the top dose activity change, positive = activation, most hits filed as activators; AID 1458, 2008; HEK293 SMN2-luciferase splicing reporter, luminescence, 30-36 h; 210,000 tested, 2.8% active; further: % of control where 0% means no effect; nearly all actives have a fitted effect of over 55% in size
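qHTS luciferase splicing reporter: luminescence rises when SMN2 exon 7 is included in transfected HEK293 cells. Compound exposure lasted 30-36 h at 37C, with 4.5 mM final sodium butyrate as control, followed by a ONE-Glo read.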
Rab9 prom act: qHTS Assay for Rab9 Promoter Activators. Huh7 Rab9 promoter-luciferase reporter, luminescence, 24 h. Potency, µM (top dose mostly 9.22 µM), for the others: at the top dose activation, negative = inhibition, most hits filed as activators. 320,000 tested, 2.8% active. AID 485297, 2010; further: % of control where 0% means no effect; nearly all actives have a fitted effect of over 60% in size
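Cells were plated at 1500 per well in reduced-serum medium with 10% FBS and left 2 h. Compound in DMSO was then added for 24 h at 37 °C. Reporter signal was read by luminescence after 10 min with luciferase detection reagent.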
NPC1 promoter act: qHTS Assay for NPC1 Promoter Activators; Potency, µM (doses to about 9.22 µM), for the others: at the highest dose activation, most hits filed as activators; AID 485313, 2010; Huh7 NPC1 promoter luciferase reporter, 24 h; 320,000 tested, 2.4% active; further: % of control where 0% means no effect; nearly all actives have a fitted effect of over 60% in size
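Compounds in DMSO were transferred onto Huh7 NPC1-luciferase reporter cells pre-incubated 2 h; after 24 h at 37 °C, Amplite reagent was dispensed and luminescence recorded 10 min later.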
FLuc counter: qHTS profiling assay for firefly luciferase inhibitor/activator using purifed enzyme and Km concentrations of substrates (counterscreen for miR-21 project); purified FLuc, Km substrates, luminescence inhibition; Potency, µM (top dose mostly 57.5 µM), for inactives: top-dose activity change, negative = inhibition, hits mostly inhibitors; 360,000 tested, 6.9% active;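 further: plate controls were vehicle for no effect and reference inhibitor for full effect; nearly all actives have a fitted effect of over 55% in size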
Target sequence (P08659 whole entry, looked up): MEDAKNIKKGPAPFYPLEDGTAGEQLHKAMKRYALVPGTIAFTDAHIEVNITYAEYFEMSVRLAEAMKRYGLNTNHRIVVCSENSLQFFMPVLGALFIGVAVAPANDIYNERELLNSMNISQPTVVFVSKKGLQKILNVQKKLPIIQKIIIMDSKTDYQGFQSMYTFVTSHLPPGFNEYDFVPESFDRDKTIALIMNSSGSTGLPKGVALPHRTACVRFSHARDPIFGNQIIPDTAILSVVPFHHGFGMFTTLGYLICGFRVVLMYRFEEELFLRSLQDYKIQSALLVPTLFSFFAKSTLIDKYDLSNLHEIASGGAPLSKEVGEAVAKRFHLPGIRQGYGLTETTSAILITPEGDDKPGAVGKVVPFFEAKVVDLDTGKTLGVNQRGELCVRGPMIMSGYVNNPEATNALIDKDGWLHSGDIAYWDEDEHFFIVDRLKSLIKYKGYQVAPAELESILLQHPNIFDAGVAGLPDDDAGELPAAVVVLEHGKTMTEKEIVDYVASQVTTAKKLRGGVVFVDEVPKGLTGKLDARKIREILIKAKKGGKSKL
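Purified P. pyralis luciferase (10nM final) with 10uM D-luciferin and 10uM ATP (Km levels) in 50mM Tris acetate pH 7.5, 10mM Mg acetate, 0.01% Tween-20, 0.05% BSA; qHTS 6-point titration, ~60 µM downward; luminescence read.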
ELG1 genotoxic: qHTS screen for small molecules that induce genotoxicity in human embryonic kidney (HEK293T) cells expressing luciferase-tagged ELG1; HEK293T ELG1-luciferase reporter, luminescence, 16 h; Potency, µM (highest dose often 46 µM), inactives show top-dose activity change, positive = activation, most hits filed as activators; 330,000 tested, 1.3% active; further: % of control where 0% means no effect; nearly all actives have a fitted effect of over 60% in size
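16 hr compound incubation (37 °C, 5% CO2) of HEK293T cells carrying luciferase-tagged ELG1; luciferase then measured by ONE-Glo luminescence after 30 min at RT.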
An asterisk follows results filed as active; ? = inconclusive; nt = no result given; [ ] = remark or other dose. The call rests on the fitted dose curve; in most records, active means well fitted curve in the direction sought with a large enough effect; inconclusive means small, poorly fitted or top-dose-only effect, or another doubt; inactive means no such curve, though single readings can be large; an effect the other way counts as inactive or inconclusive. Potency means the concentration at half of the fitted maximal effect.

SMILES	SMN2 splice up	Rab9 prom act	NPC1 promoter act	FLuc counter	ELG1 genotoxic
Cc1ccc(-c2nn(-c3ccccc3)cc2/C=N/NC(=O)c2ccncc2)o1	14µM*	2%	-4%	12µM*	?
Cc1ccc(/C=C2\SC(=S)N(CCC(=O)NCCCN3CCOCC3)C2=O)cc1	nt	-2%	-2%	?	-8%
COc1ccc2c(c1)c1c(c(=O)n(-c3ccc(C)cc3)c(=O)n1CC(=O)NCc1ccc(C)cc1)n2C	nt	nt	nt	-1%	nt
O=C(O)c1ccc(-c2ccc(-c3ccccc3)cc2)s1	nt	0.001µM*	4e-05µM*	0.076µM*	?
CCCOc1ccc(/C=N/NC(=O)c2ccc(Cn3cc([N+](=O)[O-])cn3)o2)cc1	-5%	?	23%	2.4µM*	?
Cc1ccccc1CNC(=O)c1ccc2[nH]c(C)c(C)c2c1	nt	nt	nt	-16%	nt
Cc1ccc(Nc2nc(N)nc(CCl)n2)cc1	nt	-49%	-49%	1.9µM*	17%
O=C(O)c1cc(N/N=C/c2ccc(-c3ccc(F)cc3)o2)ccc1Cl	nt	?	?	9.5µM*	?
Cc1cc(C(=O)OCc2nc3ccccc3s2)c(C)o1	-2%	nt	nt	19µM*	nt
COc1ccc([C@@H](C)NC(=O)c2ccc3oc(C(C)C)nc3c2)cc1	nt	?	?	17µM*	3%[9.26 µM]
CCCn1nc2cc(C(=O)NC3CCCc4ccccc43)ccc2c1OCC (centres undefined)	-13%	0%	0%	-2%	-7%
O=C(NNC(=O)c1ccc2ccccc2n1)c1ccc(O)cc1	nt	-3%	-3%	?	1%
C[C@H]1[C@H]2CC[C@H]3[C@@H]4CC=C5C[C@@H](N(C)C)CC[C@]5(C)[C@H]4CC[C@]23CN1C	4%	nt	nt	nt	nt
Cc1sc(NC(=O)c2sc3nc4c(C)cccc4cc3c2N)c(C#N)c1C	-4%	?	26%	0.54µM*	?
CC(C)CNC(=O)c1ccccc1NC(=O)c1ccc(CSc2ccccc2)cc1	13%	1%	-4%	?	2%
CC1CCCCN1C(=O)COC(=O)c1ccc(=O)n(Cc2ccccc2)n1 (centres undefined)	nt	-1%	2%	0%	-8%
O=C1CCOc2cc(OCc3ccccc3)ccc21	2.2µM*	1µM*	1µM*	1.5µM*	10µM*
CCc1ccc(C(=O)c2oc3nc(C)cc(C)c3c2N)cc1	-5%	24%	3%	15µM*	6%
Nc1c(C(=O)NCC2CCCO2)sc2nc3c(c(-c4ccco4)c12)CC/C3=C\c1ccco1 (centres undefined)	-1%	3%	1%	5.4µM*	1%
Cc1c(NS(=O)(=O)c2cccs2)cccc1-c1nc2cccnc2s1	nt	13%	-2%	19µM*	-4%
CN(c1ccccc1)S(=O)(=O)c1cccc(NC(=O)C2=NN(c3ccccc3)C(=O)CC2)c1	nt	nt	nt	nt	1%
O=C(Cn1cc(SCc2ccc(F)cc2)c2ccccc21)N1CCCCCC1	nt	nt	nt	-2%	nt
CCCCOC(=O)c1ccc(NC(=S)NC(=O)c2c(Br)c(C)nn2C)cc1	-46%	-8%	-4%	-2%	-3%
CCC(=O)CCC(=O)c1ccc2ccccc2c1	14µM*	?	?	15µM*	?
CC(=O)N(C)c1ccc(NC(=O)Nc2ccc(C)cc2)cc1	?	?	29%	24µM*	?
CCOC(=O)N1CCN(C(=O)CCN2C(=O)/C(=C\c3cccc(OC)c3)SC2=S)CC1	nt	-9%	-9%	5%	0%
O=C(c1ccco1)N1N=C(c2ccc3nccnc3c2)CC1c1ccccc1 (centres undefined)	0%	17%	-8%	17µM*	6%
COc1cccc([C@@H]2Oc3ccc(OC)cc3C(=O)[C@H]2OC(=O)N[C@H]2CCCc3ccccc32)c1	-3%	nt	nt	nt	nt
COC(=O)c1ccccc1NC(=O)c1cc2sccc2n1C	-2%	11%	-4%	?	-1%

Screening results as filed in PubChem BioAssay.
